Assay results: PubChem BioAssay
Activity calls are given as the source filed them.

Experiments:
[1] = small molecules captured by biotinylated probe aFSTL3 – biochemical, small-molecule microarray, fluorescence 635/667, stem cell growth factor project, primary screen (AID 1064); conditions: higher = more signal;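 note: measures binding of the biotinylated anti-FSTL3 antibody to printed compounds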
[2] = binders from COS7 lysate, DM2A8 probe, primary screen, torsin A project, cell lysate, small-molecule microarray, fluorescence 635/667 (AID 1065); conditions: higher = more signal, COS7 lysate expressing mutant human TOR1A
[3] = small molecules captured by biotinylated probe aFGF2 – biochemical, small-molecule microarray, fluorescence 635/667, stem cell growth factor project, primary screen (AID 1067); conditions: higher = more signal;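 note: measures binding of biotinylated aFGF2 protein to printed compounds on slides; z-score merges feature fluorescence and signal-to-noise across triplicate slides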
[4] = small molecules captured by biotinylated probe aFGF10 – biochemical, small-molecule microarray, fluorescence 635/667, stem cell growth factor project, primary screen (AID 1071); conditions: higher = more signal;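 note: score merges 667 nm spot intensity and signal to noise from triplicate slides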
[5] = biological target: Neurogenic locus notch homolog protein 2 (Homo sapiens) (UniProt Q04721); experiment: small molecules binding Notch2 protein – biochemical, small-molecule microarray, 635 nm fluorescence, stem cell growth factors, primary screen (AID 1073); conditions: higher = more signal
[6] = biological target: Pro-neuregulin-1, membrane-bound isoform (Homo sapiens) (UniProt Q02297); experiment: small molecules binding neuregulin-1 protein – biochemical, small-molecule microarray, fluorescence 635/667, psychiatric disease protein project, primary screen (AID 1075); conditions: NRG1 binding, 635 nm fluorescence, higher = more signal;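 note: score combines 667 nm spot fluorescence with signal to noise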
[7] = test system: Neuregulin-1 EGF-like domain; experiment: small molecules binding NRG1 EGF domain – biochemical, small-molecule microarray, 635 nm fluorescence, primary screen (AID 1081); conditions: higher = more signal;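 note: binding of the protein to compounds printed on small-molecule microarray slides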
[8] = FRG1 expression reporter modulators in myotubes – cell-based, C2C12 myotubes, firefly/Renilla luciferase, luminescence, FRG1 inhibition for FSHD, primary screen (AID 1084); conditions: FRG1 promoter luciferase, higher = more signal, called active from +8 up or from −8 down
[9] = small molecules captured by biotinylated probe aFST – biochemical, small-molecule microarray, fluorescence 635/667, stem cell growth factor project, primary screen (AID 1086); conditions: higher = more signal;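 note: score merges 667 nm fluorescence with signal-to-noise of each printed compound spot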
[10] = binders of probe aHhip on microarray, primary screen, stem cell growth factor project, biochemical, small-molecule microarray, fluorescence 635/667 (AID 1087); conditions: higher = more signal;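 note: score merges spot fluorescence at 667nm with spot signal to noise ratio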
[11] = test system: PRMT1 (protein arginine N-methyltransferase 1); experiment: small molecules binding arginine methyltransferase PRMT1 – biochemical, small-molecule microarray, 635 nm fluorescence, primary screen (AID 1088); conditions: higher = more signal;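 note: binding of Prmt1 protein to compounds spotted on small-molecule microarray slides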
[12] = growth effects on S. cerevisiae YJM789 – YJM789 clinical isolate, OD600, 24 h, basal, primary screen (AID 1089); conditions: higher = more signal, called active from +8 up or from −8 down;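 note: growth of clinical yeast isolate S. cerevisiae YJM 789 seeded 1000 cells per well; test concentration not given here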
[13] = S. pombe growth modifiers, basal conditions – strain 972, OD600, 24 h, no modulator, primary screen (AID 1090);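 note: basal condition with compound alone and no growth modifier present; test concentration not given here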; conditions: S. pombe 972 growth, higher = more signal, called active from +8 up or from −8 down
[14] = budding yeast growth modifiers under rapamycin – strain BY4716, OD600, 96 h, primary screen (AID 1091); note: test concentration not given here; conditions: S. cerevisiae BY4716 + rapamycin, higher = more signal, called active from +8 up or from −8 down
[15] = biological target: Torsin-1A-interacting protein 2 (Homo sapiens) (UniProt Q8NFQ8); experiment: small molecules binding lysate-expressed LULL1 – cell lysate, human LULL1 lysate, 635/667 nm fluorescence, primary screen (AID 1092); conditions: small-molecule microarray, hLULL1 lysate binding, 635 nm fluorescence; higher = more signal;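 note: probe is lysate of COS7 cells overexpressing human LULL1; score merges per-feature 667 nm fluorescence with signal-to-noise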
[16] = optical density change of DRC41 E. coli – strain DRC41, OD650, 24 h, E. coli filamentation project, primary screen (AID 1093);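 note: MC1000 strain lacking acrAB efflux and sulA so SOS filamentation is blocked; test concentration not given here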; conditions: E. coli DRC41 growth, higher = more signal, called active from +8 up or from −8 down
[17] = probe aLefty2 binding to arrayed compounds – biochemical, biotinylated probe, 635/667 nm fluorescence, primary screen (AID 1094); conditions: small-molecule microarray, higher = more signal;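 note: score merges spot fluorescence near 667 nm with spot signal-to-noise ratio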
[18] = test system: Noggin (protein binding on small-molecule microarray); experiment: small molecules binding Noggin protein – biochemical, 635/667 nm fluorescence, primary screen (AID 1095); conditions: 635 nm fluorescence, higher = more signal;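 note: score merges 667 nm feature fluorescence with signal to noise over triplicate slides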
[19] = biological target: Neurogenic locus notch homolog protein 3 (Homo sapiens) (UniProt Q9UM47); experiment: small molecules binding NOTCH3 protein – biochemical, 635/667 nm fluorescence, primary screen (AID 1096); conditions: small-molecule microarray, 635 nm fluorescence, higher = more signal
[20] = probe aEGFR binding to arrayed compounds – biochemical, biotinylated probe, 635/667 nm fluorescence, primary screen (AID 1097); conditions: small-molecule microarray, higher = more signal;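 note: probe is a biotinylated anti-EGFR antibody binding compounds printed on slides; score combines fluorescence near 667 nm and signal to noise of each spot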

Sequence of Pro-neuregulin-1, membrane-bound isoform (Homo sapiens) (Q02297 whole entry, looked up, the tested form may be a part, canonical isoform): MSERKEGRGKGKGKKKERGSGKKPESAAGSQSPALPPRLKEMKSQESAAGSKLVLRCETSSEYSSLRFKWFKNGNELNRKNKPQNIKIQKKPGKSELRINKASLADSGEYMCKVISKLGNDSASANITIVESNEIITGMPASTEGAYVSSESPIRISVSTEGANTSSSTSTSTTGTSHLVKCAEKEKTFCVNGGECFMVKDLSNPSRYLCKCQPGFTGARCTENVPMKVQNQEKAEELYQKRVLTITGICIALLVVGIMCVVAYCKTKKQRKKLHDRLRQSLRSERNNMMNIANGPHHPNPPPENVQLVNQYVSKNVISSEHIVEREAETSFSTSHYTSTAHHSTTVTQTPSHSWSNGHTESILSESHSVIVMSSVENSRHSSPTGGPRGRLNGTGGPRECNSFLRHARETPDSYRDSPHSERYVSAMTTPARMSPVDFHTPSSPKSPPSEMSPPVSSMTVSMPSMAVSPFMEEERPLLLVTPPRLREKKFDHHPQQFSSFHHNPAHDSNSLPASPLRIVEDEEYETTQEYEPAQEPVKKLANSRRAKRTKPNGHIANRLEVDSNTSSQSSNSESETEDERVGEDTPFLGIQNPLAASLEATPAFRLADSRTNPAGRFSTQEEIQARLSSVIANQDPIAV
Sequence of Neurogenic locus notch homolog protein 2 (Homo sapiens) (Q04721 whole entry, looked up, canonical isoform): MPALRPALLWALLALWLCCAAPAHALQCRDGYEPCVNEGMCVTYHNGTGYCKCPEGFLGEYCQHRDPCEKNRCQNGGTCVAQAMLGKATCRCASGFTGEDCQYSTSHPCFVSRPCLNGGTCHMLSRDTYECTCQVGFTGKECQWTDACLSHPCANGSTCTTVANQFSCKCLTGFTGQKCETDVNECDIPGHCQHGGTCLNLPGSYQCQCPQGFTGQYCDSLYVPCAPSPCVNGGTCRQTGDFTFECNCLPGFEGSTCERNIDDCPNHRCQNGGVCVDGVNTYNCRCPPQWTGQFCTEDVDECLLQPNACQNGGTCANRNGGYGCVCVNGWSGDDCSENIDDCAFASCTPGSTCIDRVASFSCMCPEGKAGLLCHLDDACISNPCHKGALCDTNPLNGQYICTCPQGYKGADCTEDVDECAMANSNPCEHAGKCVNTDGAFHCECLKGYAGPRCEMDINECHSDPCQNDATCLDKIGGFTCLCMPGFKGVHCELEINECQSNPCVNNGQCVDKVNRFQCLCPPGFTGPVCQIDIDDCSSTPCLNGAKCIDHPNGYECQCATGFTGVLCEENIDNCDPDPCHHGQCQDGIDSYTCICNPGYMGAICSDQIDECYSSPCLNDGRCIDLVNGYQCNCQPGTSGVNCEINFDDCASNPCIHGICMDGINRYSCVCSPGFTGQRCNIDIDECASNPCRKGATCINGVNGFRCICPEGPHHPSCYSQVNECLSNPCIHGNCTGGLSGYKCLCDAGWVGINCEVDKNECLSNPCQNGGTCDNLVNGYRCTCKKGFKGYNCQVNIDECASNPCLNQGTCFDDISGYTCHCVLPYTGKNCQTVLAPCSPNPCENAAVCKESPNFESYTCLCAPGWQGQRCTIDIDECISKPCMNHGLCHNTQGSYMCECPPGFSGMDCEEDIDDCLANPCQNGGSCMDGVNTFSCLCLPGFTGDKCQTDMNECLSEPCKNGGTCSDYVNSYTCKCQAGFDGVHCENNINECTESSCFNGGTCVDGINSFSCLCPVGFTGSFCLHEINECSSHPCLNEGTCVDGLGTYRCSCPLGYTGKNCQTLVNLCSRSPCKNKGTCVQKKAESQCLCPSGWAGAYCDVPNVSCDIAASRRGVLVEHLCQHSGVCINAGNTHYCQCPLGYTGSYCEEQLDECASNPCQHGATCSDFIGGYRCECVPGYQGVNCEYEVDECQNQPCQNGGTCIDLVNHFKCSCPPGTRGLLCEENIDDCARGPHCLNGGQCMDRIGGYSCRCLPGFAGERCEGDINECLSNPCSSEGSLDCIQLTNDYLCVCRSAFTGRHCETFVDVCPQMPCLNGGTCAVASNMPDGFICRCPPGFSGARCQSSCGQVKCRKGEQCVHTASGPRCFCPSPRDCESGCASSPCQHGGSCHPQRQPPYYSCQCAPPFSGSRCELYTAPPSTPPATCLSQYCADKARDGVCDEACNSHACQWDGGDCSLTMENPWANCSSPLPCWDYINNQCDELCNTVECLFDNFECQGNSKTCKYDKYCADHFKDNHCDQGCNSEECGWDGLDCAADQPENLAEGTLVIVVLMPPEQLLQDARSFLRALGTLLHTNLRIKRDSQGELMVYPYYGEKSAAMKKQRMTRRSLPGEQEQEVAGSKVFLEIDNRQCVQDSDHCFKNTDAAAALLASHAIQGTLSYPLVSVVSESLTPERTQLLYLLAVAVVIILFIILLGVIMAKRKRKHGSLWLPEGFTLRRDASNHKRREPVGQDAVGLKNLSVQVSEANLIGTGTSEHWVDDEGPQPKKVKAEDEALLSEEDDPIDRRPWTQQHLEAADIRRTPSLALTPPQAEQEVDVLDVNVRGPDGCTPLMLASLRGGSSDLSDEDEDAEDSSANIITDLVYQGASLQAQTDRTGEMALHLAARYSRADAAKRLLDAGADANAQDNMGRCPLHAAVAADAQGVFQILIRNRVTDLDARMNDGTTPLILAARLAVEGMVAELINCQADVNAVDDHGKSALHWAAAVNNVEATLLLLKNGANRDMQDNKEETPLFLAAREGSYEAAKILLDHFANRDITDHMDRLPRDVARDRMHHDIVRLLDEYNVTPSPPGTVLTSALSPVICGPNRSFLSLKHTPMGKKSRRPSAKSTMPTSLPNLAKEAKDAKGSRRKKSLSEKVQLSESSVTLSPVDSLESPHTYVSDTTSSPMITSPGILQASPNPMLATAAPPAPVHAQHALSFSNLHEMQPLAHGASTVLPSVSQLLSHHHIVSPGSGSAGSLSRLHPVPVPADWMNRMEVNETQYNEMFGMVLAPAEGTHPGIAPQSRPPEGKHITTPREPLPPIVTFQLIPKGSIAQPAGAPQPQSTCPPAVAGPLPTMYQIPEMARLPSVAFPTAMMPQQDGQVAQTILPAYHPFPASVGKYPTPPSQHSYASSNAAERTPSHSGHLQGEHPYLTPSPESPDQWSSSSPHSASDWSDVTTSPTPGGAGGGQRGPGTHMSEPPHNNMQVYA
Sequence of Torsin-1A-interacting protein 2 (Homo sapiens) (Q8NFQ8 whole entry, looked up): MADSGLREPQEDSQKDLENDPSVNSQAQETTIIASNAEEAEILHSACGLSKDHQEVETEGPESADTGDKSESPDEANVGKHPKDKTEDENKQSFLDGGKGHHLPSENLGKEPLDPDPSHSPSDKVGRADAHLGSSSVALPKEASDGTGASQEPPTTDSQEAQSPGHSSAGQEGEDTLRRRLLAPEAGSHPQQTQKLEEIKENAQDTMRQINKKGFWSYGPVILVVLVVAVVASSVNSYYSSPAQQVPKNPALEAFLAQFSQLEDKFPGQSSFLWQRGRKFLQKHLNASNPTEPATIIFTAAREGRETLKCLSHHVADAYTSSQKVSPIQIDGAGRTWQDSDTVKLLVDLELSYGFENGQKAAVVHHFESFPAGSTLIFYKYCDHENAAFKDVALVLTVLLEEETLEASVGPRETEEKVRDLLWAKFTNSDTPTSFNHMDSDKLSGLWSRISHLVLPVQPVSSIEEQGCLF

| Structure (SMILES) | composite z-score [1] | composite z-score [2] | composite z-score [3] | composite z-score [4] | composite z-score [5] | composite z-score [6] | composite z-score [7] | z-score [8] | composite z-score [9] | composite z-score [10] | composite z-score [11] | z-score [12] | z-score [13] | z-score [14] | composite z-score [15] | z-score [16] | composite z-score [17] | composite z-score [18] | composite z-score [19] | composite z-score [20] |
| --- | --- | --- | --- | --- | --- | --- | --- | --- | --- | --- | --- | --- | --- | --- | --- | --- | --- | --- | --- | --- |
| COC(=O)Cn1c(C(=O)N2CCCC2)cc2c1C[C@H]1CN(C(=O)c3ccccc3)[C@@](Cc3ccc(F)cc3)(C(=O)OC)[C@@H]21 | -0.366 | 0.281 | -0.0329 | 0.0839 | 0.358 | 2 | 1.07 | -0.566 (inactive) | 0.131 | 0.0845 | -0.533 | -1.98 (inactive) | 0.562 (inactive) | -1.24 (inactive) | 2.03 | 0.782 (inactive) | -0.0199 | -0.405 | -0.251 | -0.363 |
| COC(=O)[C@@]1(Cc2ccc(OC)cc2)[C@H]2c3cc(C(=O)N(C)C)n(Cc4nc5ccccc5[nH]4)c3C[C@H]2CN1C(=O)c1ccccc1 | 0.0732 | -0.401 | 0.212 | 0.874 | 1.76 | 1.82 | 1.23 | -1.62 (inactive) | 1.09 | 0.147 | 0.777 | 0.591 (inactive) | 1.49 (inactive) | 6.95 (inactive) | 3.61 | -0.648 (inactive) | 0.3 | 0.493 | 1.02 | 0.329 |
| C[C@]12C(=O)N(CCCCCCO)[C@@H]3C(=O)N(c4ccc(Cl)cc4)CC=CC31O[C@@H]1/C=C\CCCOC(=O)C12 (stereo not given in full) | 0.299 | -0.268 | -0.121 | -0.387 | -1.02 | 0.0955 | 1.2 | -0.621 (inactive) | -0.21 | -0.132 | 0.807 | -2.23 (inactive) | -1.63 (inactive) | -0.695 (inactive) | 3.27 | 1.19 (inactive) | -0.0665 | -0.463 | -0.353 | -0.194 |
| C=C(COC)/C(=C/C[C@@H](OC(=O)c1ccncc1)c1ccc(OCCO)cc1)c1cnc2ccccc2c1 | -0.0384 | 0.651 | 0.124 | 1.15 | 1.74 | -0.578 | 1.2 | -1.73 (inactive) | 0.28 | -0.0994 | 1.54 | -2.16 (inactive) | -1.05 (inactive) | -0.263 (inactive) | 2.55 | 1.12 (inactive) | -0.0802 | 1.54 | 1.01 | -0.0531 |
| COc1cc2c(cc1OC)CN(C(=O)[C@H]1[C@@H]3C(=O)O[C@@H](c4ccccc4)[C@@H](c4ccccc4)N3[C@@H](c3ccc(OCCO)cc3)[C@]13C(=O)Nc1ccc(C#CC4(O)CCCCCC4)cc13)CC2 | 1.18 | 0.774 | -0.0358 | 0.326 | 1.51 | 1.25 | 1.32 | -0.126 (inactive) | 1.6 | 1.65 | 1.56 | 3.2 (inactive) | 1.28 (inactive) | 4.84 (inactive) | 2.37 | 2.32 (inactive) | 1.02 | 1.47 | 1.09 | 0.678 |
| CC(C)C(O)C1C=CC2C(=O)N(C)C(=O)C2N1N(c1ccccc1)c1ccccc1 (stereo not given) | 0.626 | -0.312 | -0.0613 | -0.577 | 0.461 | 0.371 | -0.142 | -0.165 (inactive) | 0.272 | 0.0139 | -2.15 | 1.01 (inactive) | 1.55 (inactive) | 1.5 (inactive) | 2.17 | -0.573 (inactive) | 0.0443 | -0.306 | -0.853 | 0.102 |
| O=C1C[C@@](C(=O)NCC(F)(F)F)(c2ccc([N+](=O)[O-])cc2)[C@@H](c2ccc(CO)cc2)N1C1CCCCC1 | 0.99 | 1.2 | 0.0216 | 0.606 | 0.303 | 1.24 | 1.37 | 0.265 (inactive) | 0.243 | 0.554 | 1.56 | -0.748 (inactive) | -0.209 (inactive) | -0.917 (inactive) | 3.48 | 0.258 (inactive) | 0.11 | 0.956 | 0.823 | -0.0271 |
| COc1ccc(NN2C(C(O)c3ccccn3)C=CC3C(=O)N(C4CCCCC4)C(=O)C32)cc1 (stereo not given) | -0.218 | -0.287 | 0.0944 | 0.467 | 1.59 | 1.36 | 1.17 | 3.21 (inactive) | 1.29 | -0.152 | 1.56 | -0.199 (inactive) | -0.121 (inactive) | 0.151 (inactive) | 3.26 | 0.265 (inactive) | 0.282 | 0.05 | 1.05 | 0.134 |
| CCOC(=O)C1=CC[C@@H](c2ccccc2)N(S(=O)(=O)c2ccc(C)cc2)C1 | 0.694 | 0.235 | 0.0497 | -0.0495 | 0.681 | -0.273 | 0.643 | -3.73 (inactive) | 0.648 | 0.0274 | -0.363 | 0.483 (inactive) | 1.09 (inactive) | 2.72 (inactive) | 0.353 | -0.855 (inactive) | 0.365 | -0.0914 | -0.198 | -0.0521 |
| NCCCCCNC(=O)[C@@H]1C[C@@H]2C(=O)N[C@@H](CCCCN)C(=O)N2[C@@H]1c1cccc(OCCO)c1 | 0.0523 | 0.329 | -0.0037 | -0.202 | -0.254 | 2.11 | 0.969 | -0.697 (inactive) | -0.413 | 0.0497 | 0.61 | 0.656 (inactive) | 0.212 (inactive) | -0.0182 (inactive) | 0.557 | 0.767 (inactive) | 0.119 | 0.878 | 0.702 | -0.0306 |
